From article PMC4336329 (PLoS ONE, 2015)
The whole screen tested about 310,000 compounds, of which about 2,200 (0.71%) showed an effect of 50% or more. The effect is printed as a negative number. The full list was thinned out, with strong results kept by preference.

These compounds were tested against human ether-à-go-go-related gene (hERG) potassium channel (human, UniProt Q12809) (assay: primary screen, population patch clamp on CHO cells stably expressing hERG; higher = less effect of the substance).
human ether-à-go-go-related gene (hERG) potassium channel, sequence (Q12809 whole entry, looked up): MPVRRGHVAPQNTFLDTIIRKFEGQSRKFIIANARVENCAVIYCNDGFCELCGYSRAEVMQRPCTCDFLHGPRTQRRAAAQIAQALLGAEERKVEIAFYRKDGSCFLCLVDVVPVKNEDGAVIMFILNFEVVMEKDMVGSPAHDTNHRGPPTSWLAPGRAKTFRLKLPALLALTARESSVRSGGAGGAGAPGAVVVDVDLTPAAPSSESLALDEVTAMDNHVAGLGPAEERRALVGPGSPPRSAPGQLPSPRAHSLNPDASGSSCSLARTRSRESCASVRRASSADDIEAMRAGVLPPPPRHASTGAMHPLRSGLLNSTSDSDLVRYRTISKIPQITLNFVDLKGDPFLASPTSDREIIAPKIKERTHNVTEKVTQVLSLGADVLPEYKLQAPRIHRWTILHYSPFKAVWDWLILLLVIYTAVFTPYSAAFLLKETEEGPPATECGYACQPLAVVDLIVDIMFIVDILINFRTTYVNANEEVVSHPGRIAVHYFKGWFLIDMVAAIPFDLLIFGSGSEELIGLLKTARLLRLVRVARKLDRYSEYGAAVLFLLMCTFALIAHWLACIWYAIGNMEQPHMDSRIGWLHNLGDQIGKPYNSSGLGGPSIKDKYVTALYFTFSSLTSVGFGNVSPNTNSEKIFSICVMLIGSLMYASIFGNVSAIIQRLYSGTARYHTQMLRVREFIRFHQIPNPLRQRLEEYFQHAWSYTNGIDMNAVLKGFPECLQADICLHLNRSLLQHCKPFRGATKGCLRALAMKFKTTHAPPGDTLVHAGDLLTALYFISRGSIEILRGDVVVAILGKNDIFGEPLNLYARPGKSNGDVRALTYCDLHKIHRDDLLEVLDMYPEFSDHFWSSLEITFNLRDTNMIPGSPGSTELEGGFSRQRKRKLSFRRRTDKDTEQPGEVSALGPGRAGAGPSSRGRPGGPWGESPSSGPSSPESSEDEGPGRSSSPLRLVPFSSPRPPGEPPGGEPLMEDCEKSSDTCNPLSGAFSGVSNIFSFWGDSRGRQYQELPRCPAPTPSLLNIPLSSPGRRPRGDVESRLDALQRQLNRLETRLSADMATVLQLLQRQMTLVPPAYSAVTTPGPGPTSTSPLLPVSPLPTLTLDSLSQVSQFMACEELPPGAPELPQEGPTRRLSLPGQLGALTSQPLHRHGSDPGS

Row | SMILES | hERG current change (%, negative = inhibition) at 1uM
1 | O=C(c1cc(-c2ccncc2)nc2ccc(Br)cc12)N1CCN(c2ccccn2)CC1 | -9.18%
2 | Cc1ccc(-n2ncc3c2CC(C)(C)CC3NC(=O)CCn2cncn2)cc1 (stereo not shown) | -78.5%
3 | Br.CCn1c2c(c(=N)c3c1CCC3)CCCC2 | 4.22%
4 | CCc1nc(SCC(=O)c2ccc(Cl)s2)c2oc3ccccc3c2n1 | 9.25%
5 | CCCC(=O)Nc1ccc(N2CCN(CC)CC2)c(Cl)c1.Cl | -17.9%
6 | Cc1c(CN(C)C)c2c(n1Cc1ccccc1)C(=O)c1ccc(Br)cc1-2.Cl | -16.4%
7 | Cc1ccc(/C=C/C(=O)NCCCN2CCN(CCCNC(=O)/C=C/c3ccc(C)cc3)CC2)cc1 | 7.32%
8 | CCOC(=O)C1(CCOc2ccccc2)CCN(Cc2ccc(OC)c(COC)c2)CC1 | -77.3%
9 | COc1ccc2[nH]c(CN3CCC(CO)(CCOc4ccccc4)CC3)c(C)c2c1 | 9.37%
10 | Br.CCc1ccc(C2=CSC3=NCCN23)cc1 | 1.72%
11 | CN1C(=O)C2(C(C#N)=C(N)Oc3c2oc(CO)cc3=O)c2ccccc21 (stereo not shown) | 12%
12 | O=C(O)C(=O)O.O=C(c1ccccc1)c1ccc(OCCOCCN2CCN(Cc3ccccc3)CC2)cc1 | -82.8%
13 | CN1CCN(c2ccc(NC(=O)c3ccc([N+](=O)[O-])o3)cc2Cl)CC1 | -13.7%
14 | O=C(CN1CCN(C(=O)c2ccccc2)CC1)Nc1ccc(Cl)cc1F | -54.8%
15 | CCOc1ccc(N2CC(C(=O)N3CCc4ccccc43)CC2=O)cc1 (stereo not shown) | -8.82%
16 | COc1ccc(OC)c(S(=O)(=O)N2CCC(C(=O)NCc3ccccc3OC)CC2)c1 | 3.09%
17 | CSc1ccc(CN(C)CC(=O)NCc2ccc(F)cc2)cc1 | -19.3%
18 | CC(=O)Nc1ccc(NC(=O)C(C)OC(=O)CCC(=O)c2ccc(F)cc2)cc1 (stereo not shown) | 8.41%
19 | OC(COc1ccc(F)cc1Cl)CN1CCC(Cc2ccccc2)CC1 (stereo not shown) | -81.4%
20 | COc1cccc(N2CCN(Cc3nc(N)nc(Nc4ccccc4)n3)CC2)c1 | -31.9%
21 | O=C(COn1nnc2ccc(Cl)cc21)NCc1ccccc1 | 0.51%
22 | CN(C)C(=O)C12CCC(C)(C(=O)C1Br)C2(C)C (stereo not shown) | 14.5%

Row | SMILES | hERG current change (%, negative = inhibition) at 1uM
23 | O=[N+]([O-])c1ccc(NC(=S)N2CCN(c3ccc(F)cc3)CC2)cc1 | 13%
24 | CSc1nnc2c3cc(F)ccc3n(Cc3ccccc3)c2n1 | 7.64%
25 | CCn1c(=O)c(CCC(=O)NCC2CCCO2)c(C)c2c(C)nn(-c3ccc(C)cc3)c21 (stereo not shown) | 19.9%
26 | COc1ccc(CNC(=O)CSc2nnc3c(n2)[nH]c2ccc(OC)cc23)cc1 | 11.1%
27 | CN(C)c1ccc(NC(=O)CN2CCN(c3ccc(F)cc3)CC2)cc1 | -3.53%
28 | CCC1CCC(N2CCN(c3ccc(F)cc3)CC2)CC1 (stereo not shown) | -2.92%
29 | COc1ccc(C(=O)c2c3ccc(C(F)(F)F)cc3[n+]([O-])n2CCC[NH3+])cc1.[Cl-] | -63%
30 | CN1CCN(CCCN(Cc2ccco2)C(=S)Nc2ccc(Cl)cc2)CC1 | -53.8%
31 | CSc1ccc(/C=C2\CCn3c2nc2cc(C(=O)O)ccc2c3=O)cc1 | 15.6%
32 | Cc1ccccc1N(CC(=O)NCc1ccc2c(c1)OCO2)C(=O)CCC(=O)Nc1ccccn1 | 6.43%
33 | COc1cccc(CN2CCCC(C(=O)Nc3ccc(-c4cscn4)cc3)C2)c1 (stereo not shown) | -10.8%
34 | COC(=O)[C@@H]1[C@H]2C[C@H]3c4[nH]c5ccccc5c4CCN3C[C@@H]2CC[C@@H]1O | -21.3%
35 | O=C(Nc1ccc2c(c1)OCO2)C1CCN(C(=O)c2ccc(Cl)cc2)CC1 | -59.6%
36 | COc1ccc(NC2CCCN(C(=O)CSc3ccccc3)C2)cc1OC (stereo not shown) | 4.34%
37 | Cn1cc([C@@H]2C[C@H]3CN(C4CCCC4)C(=O)[C@]34CCCN24)c(-c2ccccc2)n1 | -0.828%
38 | Cc1ccc(CNS(=O)(=O)/C=C/c2ccc3c(c2)OCO3)cc1 | -0.964%
39 | CC(Oc1ccccc1)C(=O)Nc1ccc(S(=O)(=O)N2CCCC2)cc1 (stereo not shown) | 16.8%
40 | CN(CCc1ccccn1)Cc1ccc(Cl)c(Cl)c1 | -0.903%
41 | Cc1ccc(-c2nnc(SCc3ccc(C#N)cc3)n2Cc2ccco2)cc1 | -19.2%
42 | CCOc1nc(S(=O)(=O)c2ccc(C)cc2)c(Cl)s1 | 7.74%
43 | O=C(/C=C/c1ccc(-c2ccccc2)o1)c1ccccc1 | 10.1%
44 | O=[N+]([O-])c1ccc(-n2nncc2-c2ccccc2)cc1 | 0.0452%

Row | SMILES | hERG current change (%, negative = inhibition) at 1uM
45 | COc1cc(OC)cc(C(=O)OCC(=O)N(C)c2ccccc2)c1 | 9.32%
46 | CCn1c(/N=C/c2ccc(OC)cc2O)nc2ccccc21 | 14%
47 | CCN(CC)CCNCC(=O)Nc1ccc(Cl)cc1C(=O)c1ccccc1.O=C(O)C(=O)O | -84.2%
48 | COC(=O)C1=C(C(=O)OC)SC2(S1)C(C(=O)OC)=C(C(=O)OC)SC1=C2c2cc(C)cc(C)c2NC1(C)C | 19.8%
49 | CCOC(=O)C1CCN(C(=O)C2CCN(C(=O)c3ccc([N+](=O)[O-])cc3)CC2)CC1 | -28.2%
50 | CC(C)c1ccc(O)c(CN2CCN(c3ccccc3)CC2)c1 | 10.3%
51 | COc1cc(NS(=O)(=O)c2ccc(NC(=O)/C=C/C(=O)O)cc2)nc(OC)n1 | 5.24%
52 | O=C(CSc1nc2[nH]c(=O)cc(O)c2s1)Nc1cccc(Br)c1 | 18.8%
53 | COc1ccccc1Nc1ncnc2ccc(C)cc12 | 12.7%
54 | Br.O=C(CN1C2=NCCN2c2ccccc21)c1ccc(Br)cc1 | -28.4%
55 | COc1ccccc1NC(=S)N1CCN(C/C=C/c2ccccc2)CC1 | 7.29%
56 | c1ccc2c(N3CCCCC3)nc(N3CCCC3)nc2c1 | -64.6%
57 | CCOC(=O)N1CCN(C(=O)/C(=C/c2cccs2)NC(=O)c2ccc(OC)c(OC)c2)CC1 | -64.7%
58 | O=C1Nc2ccccc2N=C(c2ccccc2)C1N1CCOCC1 (stereo not shown) | 18.1%
59 | Cl.O=C(NCCCN1CCOCC1)c1ccc(Cl)c(S(=O)(=O)N2CCCCCC2)c1 | -18.9%
60 | CSc1nc(NCc2ccccc2)c2c3c(sc2n1)CN(C)CC3 | -64.2%
61 | CC(C)Cc1ccc(C(C)C(N)=Nc2ccc(O)cc2)cc1.Cl (stereo not shown) | -71.8%
62 | CC(=O)Nc1cccc(NC(=O)CSc2nnc3ccc(-c4cccnc4)nn23)c1 | 13.1%
63 | Oc1ccc(/C=N/Nc2ccc(C(F)(F)F)cn2)cc1 | 7.84%
64 | Cc1ccccc1C(=O)Nc1ccnn1C1CCN(Cc2cccnc2)CC1 | -48.9%
65 | CCOc1ccc(S(=O)(=O)n2nc(C)cc2C)cc1 | 13.8%
66 | COc1ccc(S(=O)(=O)N2CCOCC2)cc1NC(=O)c1cccc(Cl)c1 | 6.86%

Row | SMILES | hERG current change (%, negative = inhibition) at 1uM
67 | Cc1sc(-n2c(C)cc(C=C3C(=O)NC(=O)NC3=O)c2C)c(C#N)c1C | 11.2%
68 | N#Cc1cccc(S(=O)(=O)N2CCN(c3ccnc4cc(Cl)ccc34)CC2)c1 | -57.2%
69 | O=C(NC1CCN(Cc2ccccc2Cl)CC1)c1ccccc1 | 10%
70 | COc1ccc(CCNC(=O)c2ccc(CN3CCC(Cc4ccccc4)CC3)cc2)cc1OC | -3.19%
71 | C/C(=N\NC(=O)CN1CCN(S(=O)(=O)c2ccc(C)cc2)CC1)c1ccc(O)cc1 | 9.16%
72 | CCCOc1ccc(N2CC(C(=O)NC3=NCCS3)CC2=O)cc1 (stereo not shown) | -26%
73 | COC(=O)c1ccc(CN2CCC(n3nccc3NC(=O)C3CCCC3)CC2)cc1 | -26.7%
74 | C[N+]1=C(/C=C/Nc2ccccc2)C(C)(C)c2ccccc21.[O-][Cl+3]([O-])([O-])[O-] | -62.8%
75 | COc1ccc(NC(=O)CCN2CCN(S(=O)(=O)c3ccc(Cl)cc3)CC2)cc1 | 2.03%
76 | Cc1ccc([N+](=O)[O-])cc1NC(=O)c1ccccc1 | 0.0028%
77 | Cc1cc([N+](=O)[O-])ccc1NCc1ccccc1 | 4.76%
78 | Cc1cc(-c2nn(-c3ccccc3F)cc2CN2CCN(c3ccncc3)CC2)c(C)s1 | -69.3%
79 | COc1ccccc1NC(=O)Nc1ccc(N2CCOCC2)cc1 | 10.4%
80 | Cc1ccc(COC(=O)c2cc([N+](=O)[O-])ccc2N2CCOCC2)cc1 | -21%
81 | O=C(C1CCN(C2CC(=O)N(c3ccc(Cl)cc3)C2=O)CC1)N1CCOCC1 (stereo not shown) | 2.01%
82 | Cc1csc(NC(=O)CSc2nnc(C)n2Cc2ccco2)n1 | 7.95%
83 | c1ccc2oc(-c3[nH]ncc3CN3CCSCC3)cc2c1 | 9.72%
84 | Cc1cccn2c(=O)c3cc(C(=O)NCc4ccco4)c(=N)n(CCOCCO)c3nc12 | -63.3%
85 | COc1ccccc1C(=O)C1CCCN(Cc2ccc(Oc3ncccn3)cc2)C1 (stereo not shown) | -0.388%
86 | C[C@](N)(CCP(=O)(O)O)C(=O)O.Cl | -5.32%
87 | COc1nnc(-c2ccc(C)c(S(=O)(=O)NC(C)C)c2)c2ccccc12 | -5.36%
88 | Cc1cccc(CN2C[C@]34C=C[C@@H](C[C@@H]3S2(=O)=O)O4)c1 | 10.3%
